# Experimental data: PubChem BioAssay (NCATS)
# Records with an inconclusive call do not appear. Where a call stands in place of a potency, no number is given. Values without a mark were called inactive. Activity calls are given as the source filed them. The call rests on the fitted dose curve; in most records, active means well fitted curve in the direction sought with a large enough effect; inconclusive means small, poorly fitted or top-dose-only effect, or another doubt; inactive means no such curve, though single readings can be large; an effect the other way counts as inactive or inconclusive.
# Assays:
# [1] = molecular target: Aldehyde dehydrogenase, mitochondrial (Homo sapiens) (UniProt P05091); assay: qHTS for Inhibitors of the Aldehyde Dehydrogenase Family (ALDH2) Primary screen (AID 2061308); further: nearly all actives have a fitted effect of over 55% in size
# [2] = molecular target: Retinaldehyde dehydrogenase 3 (Homo sapiens) (UniProt P47895); assay: qHTS for Inhibitors of the Aldehyde Dehydrogenase Family (ALDH1A3) Primary screen (AID 2061315)
# [3] = molecular target: Retinal dehydrogenase 2 (Homo sapiens) (UniProt O94788); assay: qHTS for Inhibitors of the Aldehyde Dehydrogenase Family (ALDH1A2) Confirmation screens (AID 2061314); further: potency means the concentration at half of the fitted maximal effect; nearly all actives have a fitted effect of over 65% in size
# [4] = BET inhibitor-based combinations targeting novel dependencies in MECOM-rearranged (r) AML: OCI-AML3 cell line (AID 2202232); details: Potency: OCI-AML3 viability; further: nearly all actives have a fitted effect of over 35% in size; further: potency means the concentration at half of the fitted maximal effect
# Summary of the method: (§1)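 A 48 hr incubation preceded viability reading by CellTiter-Glo, with 15 min room-temperature development. Dose series had 11 points; normalization used DMSO and empty wells; AUC was computed and mean-centered per line as Z-AUC.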
# [5] = BET inhibitor-based combinations targeting novel dependencies in MECOM-rearranged (r) AML: MV-4-11 cell line (AID 2202233); further: nearly all actives have a fitted effect of over 45% in size; further: potency means the concentration at half of the fitted maximal effect
# Summary of the method: (§2)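 Each compound is tested in an 11-point concentration series against 500 seeded cells/well for 48 hr. The luminescent viability signal is normalized to DMSO and blank wells, then reduced to AUC and a cell-line-centred Z-AUC.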
# [6] = BET inhibitor-based combinations targeting novel dependencies in MECOM-rearranged (r) AML: HNT-34 cell line (AID 2202234); further: nearly all actives have a fitted effect of over 35% in size; further: potency means the concentration at half of the fitted maximal effect
# Summary of the method: as §2
# [7] = BET inhibitor-based combinations targeting novel dependencies in MECOM-rearranged (r) AML: UCSD-AML1 cell line (AID 2202235); further: nearly all actives have a fitted effect of over 40% in size; further: potency means the concentration at half of the fitted maximal effect
# Summary of the method: as §2
# [8] = BET inhibitor-based combinations targeting novel dependencies in MECOM-rearranged (r) AML: AML-191 cell line (AID 2202236; further: nearly all actives have a fitted effect of over 35% in size; further: potency means the concentration at half of the fitted maximal effect)
# Summary of the method: as §1
# [9] = BET inhibitor-based combinations targeting novel dependencies in MECOM-rearranged (r) AML: AML-194 cell line (AID 2202237; further: nearly all actives have a fitted effect of over 40% in size; further: potency means the concentration at half of the fitted maximal effect)
# Summary of the method: as §1
# [10] = BET inhibitor-based combinations targeting novel dependencies in MECOM-rearranged (r) AML: SET-2 cell line (AID 2202231); details: SET-2 AML cells viability, CellTiter-Glo luminescence, 48 h; viability: active compounds read low, concentration not given here; further: nearly all actives have a fitted effect of over 35% in size; further: potency means the concentration at half of the fitted maximal effect
# Summary of the method: as §1
structure (smiles),measurement,setting,value
CC(C)C(=O)O[C@H]1[C@@H]2[C@H](C)C(=O)O[C@@H]2C[C@@H](C)[C@@H]2C=CC(=O)[C@]21C,Potency,[1],inactive
same,Potency,[2],inactive
O=S(=O)(Nc1nccs1)c1ccc(NCc2cccc(F)c2O)cc1,Potency,[1],inactive
same,Potency,[2],inactive
Cn1cc(Br)c(C2N=C(Nc3nc4ccccc4o3)NC3=C2C(=O)CCC3)n1 (configuration not stated),Potency,[1],inactive
same,Potency,[2],inactive
Cc1c(P(=S)(c2ccccc2)c2ccccc2)[n+]2ccccc2n1C,Potency,[1],inactive
same,Potency,[2],inactive
CCOc1ccc(CCNC(=O)c2ccccc2)cc1OCC,Potency,[1],inactive
same,Potency,[2],inactive
COC1CC(O[C@H]2CC[C@]3(C=O)C4CC[C@]5(C)[C@@H](C6=CC(=O)OC6)CC[C@]5(O)[C@@H]4CC[C@]3(O)C2)OC(C)C1O[C@@H]1O[C@H](CO)[C@@H](O)[C@H](O)[C@H]1O (some centres not stated),Potency,[1],inactive
same,Potency,[2],inactive
CC(=O)O[C@@H]1[C@@H](O)[C@H]2O[C@@H]3C=C(C)[C@@H](O)C[C@]3(CO)[C@]1(C)[C@]21CO1,Potency,[1],inactive
same,Potency,[2],inactive
CCC1CN2CCC3(C(=O)Nc4cccc(O)c43)C2CC1/C(=C/OC)C(=O)OC (configuration not stated),Potency,[1],inactive
same,Potency,[2],inactive
COc1ccc(-n2c(C)cc(-c3nnc4n3CCCCC4)c2C)cc1,Potency,[3],12700 nM (active)
[Cl][Pt].[NH2-].[NH2-].c1ccncc1,Potency,[3],17900 nM (active)
C=C(C)[C@@H]1CCC(C)=C[C@H]1c1c(O)cc(CCCCC)cc1O,Potency,[4],20900 nM (active)
CO[C@H]1CCC(O[C@H]2C[C@H]([C@]3(C)CC[C@]4(C[C@H](O)[C@@H](C)[C@@H]([C@@H](C)/C=C(\C)C(=O)[C@H](C)C[C@H](C)C(=O)O)O4)O3)O[C@]3(O[C@@H]([C@H]4O[C@@](O)(CO)[C@H](C)C[C@@H]4C)C[C@@H]3C)[C@@H]2C)O[C@@H]1C (some centres not stated),Potency,[5],372 nM (active)
same,Potency,[6],148 nM (active)
same,Potency,[7],2630 nM (active)
same,Potency,[8],1660 nM (active)
same,Potency,[9],263 nM (active)
N#CC(O[C@@H]1O[C@H](CO[C@@H]2O[C@H](CO)[C@@H](O)[C@H](O)[C@H]2O)[C@@H](O)[C@H](O)[C@H]1O)c1ccccc1 (some centres not stated),Potency,[4],inactive
same,Potency,[8],inactive
same,Potency,[9],inactive
CC1(C)CC[C@]2(NC(=O)C(C)(F)F)CC[C@]3(C)[C@H](C(=O)C=C4[C@@]5(C)C=C(C#N)C(=O)C(C)(C)[C@@H]5CC[C@]43C)[C@@H]2C1,Potency,[10],1660 nM (active)
same,Potency,[6],1660 nM (active)
same,Potency,[7],1320 nM (active)
same,Potency,[8],1860 nM (active)
same,Potency,[9],1860 nM (active)
CC1(C)CC(O)CC(C)(C)N1O,Potency,[4],inactive
same,Potency,[6],inactive
same,Potency,[8],inactive
same,Potency,[9],inactive
C[C@]12CC[C@H]3[C@@H](CC[C@@]45O[C@@H]4C(O)=C(C#N)C[C@]35C)[C@@H]1CC[C@@H]2O,Potency,[7],inactive
same,Potency,[9],inactive
C[C@@]12OC(=O)[C@]1([C@@H](O)[C@@H]1C=CCCC1)NC(=O)[C@@H]2CCCl,Potency,[4],20.9 nM (active)
same,Potency,[6],37.2 nM (active)
COC[C@H]1OC(=O)c2coc3c2[C@@]1(C)C1=C(C3=O)[C@@H]2CC[C@H](O)[C@@]2(C)C[C@H]1OC(C)=O,Potency,[10],18600 nM (active)
same,Potency,[5],5900 nM (active)
same,Potency,[7],1660 nM (active)
same,Potency,[8],7420 nM (active)
same,Potency,[9],8330 nM (active)
CC(C)(NC(=O)O[C@@H]1CN2CCC1CC2)c1csc(-c2ccc(F)cc2)n1,viability,[10],91.1%
same,Potency,[6],14800 nM (active)
same,Potency,[7],inactive
same,Potency,[9],inactive
CC(C)[C@]12O[C@H]1[C@@H]1O[C@@]13[C@@]1(C)CCC4=C(COC4=O)[C@@H]1C[C@@H]1O[C@@]13C2=O,Potency,[10],83.3 nM (active)
same,Potency,[6],166 nM (active)
same,Potency,[7],74.2 nM (active)
same,Potency,[8],83.3 nM (active)
same,Potency,[9],332 nM (active)
COC12C(COC(N)=O)C3=C(C(=O)C(C)=C(N)C3=O)N1CC1C2N1C (configuration not stated),Potency,[4],inactive
same,Potency,[5],inactive
same,Potency,[8],inactive
C/C1=C/C[C@@H](/C(C)=C/c2csc(C)n2)OC(=O)C[C@H](O)C(C)(C)C(=O)[C@H](C)[C@@H](O)[C@@H](C)CCC1,Potency,[5],148 nM (active)
same,Potency,[8],83.3 nM (active)
C/C(O)=C(\C#N)C(=O)Nc1cc(Br)ccc1Br,Potency,[4],inactive
same,Potency,[6],inactive
same,Potency,[7],inactive
same,Potency,[8],inactive
CC(=O)OC[C@H]1O[C@@H]([S-])[C@H](OC(C)=O)[C@@H](OC(C)=O)[C@@H]1OC(C)=O.CC[PH+](CC)CC.[Au],Potency,[4],296 nM (active)
same,Potency,[5],235 nM (active)
same,Potency,[8],1050 nM (active)
same,Potency,[9],2950 nM (active)
CN1C(=O)[C@@H](NC(=O)[C@H](CCC(F)(F)F)[C@H](CCC(F)(F)F)C(N)=O)N=C(c2ccccc2)c2ccccc21,viability,[10],114%
same,Potency,[5],inactive
same,Potency,[6],inactive
same,Potency,[7],inactive
same,Potency,[9],inactive
